# Results as given in PubChem BioAssay (Tox21).
# A number with no mark means an inactive call. Inconclusive results are not listed. Where a call stands in place of a potency, no number is given. Calls of active or inactive are those of the source. Unless noted, the call rests on the fitted dose curve.
# Key:
# [1] = Nuclear factor erythroid 2-related factor 2/antioxidant responsive element (Nrf2/ARE) small molecule agonists: qHTS cell viability counter screen in human keratinocytes (AID 1919968; active means well fitted curve in the direction sought with a large enough effect in the repeat runs; an effect the other way counts as inactive or inconclusive; further: nearly all actives have a fitted effect of over 55% in size)
# Method in brief: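 In human HaCaT keratinocytes stably expressing an ARE-driven luciferase, compound exposure lasted 23 h at 37 C under 5% CO2. Viable cells are quantified with a protease-based fluorogenic reagent (CellTiter-Fluor) read 1 h after addition.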
# [2] = Nuclear factor erythroid 2-related factor 2/antioxidant responsive element (Nrf2/ARE) small molecule agonists: luciferase reporter gene qHTS assay in human keratinocytes (AID 1919969); further: nearly all actives have a fitted effect of over 35% in size; further: potency means the concentration at half of the fitted maximal effect
# [3] = molecular target: Gonadotropin-releasing hormone receptor (Homo sapiens) (UniProt P30968); assay: Human gonadotropin-releasing hormone receptor (GnRHR) small molecule agonists, calcium flux assay in GnRHR-HEK293 cells (AID 1920063); further: nearly all actives have a fitted effect of over 35% in size
# Chain of Gonadotropin-releasing hormone receptor (Homo sapiens) (P30968 whole entry, looked up): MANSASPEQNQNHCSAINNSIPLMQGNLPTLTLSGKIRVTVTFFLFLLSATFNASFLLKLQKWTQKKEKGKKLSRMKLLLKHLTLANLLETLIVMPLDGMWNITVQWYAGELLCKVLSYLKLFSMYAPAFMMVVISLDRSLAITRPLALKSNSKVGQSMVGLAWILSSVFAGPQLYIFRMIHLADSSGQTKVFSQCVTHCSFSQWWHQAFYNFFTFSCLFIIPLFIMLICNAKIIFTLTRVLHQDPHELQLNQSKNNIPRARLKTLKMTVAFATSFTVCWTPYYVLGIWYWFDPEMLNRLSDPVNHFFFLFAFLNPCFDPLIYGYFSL
# Method in brief: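 Intracellular calcium rise is the read-out: engineered human GnRHR HEK293 cells, dye-loaded, are exposed to DMSO-dissolved compounds and fluorescence at Ex/Em 480/540 is tracked for 3 min.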
# [4] = molecular target: KiSS-1 receptor (Homo sapiens) (UniProt Q969F8); assay: Human kisspeptin (KISS1R) small molecule agonists, calcium flux assay in KISS1R-HEK293 cells (AID 1920064; active means well fitted curve in the direction sought with a large enough effect in the repeat runs; an effect the other way counts as inactive or inconclusive)
# Chain of KiSS-1 receptor (Homo sapiens) (Q969F8 whole entry, looked up): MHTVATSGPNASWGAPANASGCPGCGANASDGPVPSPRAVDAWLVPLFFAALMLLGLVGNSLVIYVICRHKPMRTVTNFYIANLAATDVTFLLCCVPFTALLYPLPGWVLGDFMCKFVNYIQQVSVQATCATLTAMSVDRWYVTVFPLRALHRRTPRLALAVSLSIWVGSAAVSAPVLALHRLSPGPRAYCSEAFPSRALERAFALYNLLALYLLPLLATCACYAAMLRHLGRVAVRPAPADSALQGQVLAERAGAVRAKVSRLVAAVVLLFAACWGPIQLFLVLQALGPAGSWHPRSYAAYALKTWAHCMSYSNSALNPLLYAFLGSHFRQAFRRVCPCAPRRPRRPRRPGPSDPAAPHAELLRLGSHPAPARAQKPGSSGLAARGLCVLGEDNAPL
# Method in brief: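 Concentration-response testing used 15 concentrations in triplicate on human KISS1R-expressing HEK293 cells. Calcium-dependent fluorescence (Ex/Em 480/540) was followed kinetically for 3 min after compound transfer.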
# [5] = G protein-coupled receptor (GPCR) small molecule agonists, calcium flux assay: HEK293 wild type cell line counter screen (AID 1920065)
# Method in brief: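 Fluorescence intensity signals activation. After overnight (18 h) culture and a 1 h calcium dye load at 37 C, compounds are added by pin tool and the plate read at 480/540 nm for 3 min in 1 s steps.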
# [6] = p53 small molecule agonists, cell-based qHTS assay with human liver microsomes (AID 1963577);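 further: p53 response element beta-lactamase reporter cells with liver microsomes plus NADPH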
# Method in brief: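 p53RE-bla cells; 5 h settle, 37 C/5% CO2; cpd + HLM 0.5 mg/mL + NADPH 0.5 mg/mL (final); 16 h 37 C; LiveBLAzer 2 h RT dark; fluorescence readout.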
# [7] = p53 small molecule agonists, cell-based qHTS assay with rat liver microsomes (AID 1963578)
# Method in brief: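 Rat liver microsome activation: microsomes 0.5 mg/mL, NADPH 0.5 mg/mL final; p53RE-bla cells, 16 h 37 C; LiveBLAzer readout, 2 h RT dark.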
# [8] = p53 small molecule agonists, cell-based qHTS assay with human liver microsomes: qHTS cell viability counter screen (AID 1963579); further: nearly all actives have a fitted effect of over 45% in size
# Method in brief: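 Luminescent CellTiter-Glo read-out, 30 min at room temperature, gauged cytotoxicity in p53RE-bla cells exposed 16 h at 37 C to DMSO-dissolved compounds with metabolic activation by human liver microsomes and NADPH, each 0.5 mg/mL final.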
# [9] = p53 small molecule agonists, cell-based qHTS assay with rat liver microsomes: qHTS cell viability counter screen (AID 1963580); further: nearly all actives have a fitted effect of over 45% in size
# Method in brief: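 Counter screen for cytotoxicity under metabolic activation: rat liver microsomes and NADPH, 0.5 mg/mL final each, added with compounds to p53RE-bla HCT-116 cells; 16 h at 37 C, then ATP luminescence read.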
# [10] = p53 small molecule agonists, cell-based qHTS assay: qHTS cell viability counter screen (AID 1963581); further: nearly all actives have a fitted effect of over 45% in size
# Method in brief: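 Luminescence from CellTiter-Glo, reflecting ATP content, serves as the cytotoxicity measure; it is taken after the 2 h reporter substrate step in HCT-116 p53RE-bla cells dosed for 16 h at 37 C.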
# [11] = molecular target: 5-hydroxytryptamine receptor 2A (Homo sapiens) (UniProt P28223); assay: 5-hydroxytryptamine receptor 2A (HTR2A) small molecule antagonists, cell-based qHTS assay (AID 1963586); further: nearly all actives have a fitted effect of over 45% in size
# Chain of 5-hydroxytryptamine receptor 2A (Homo sapiens) (P28223 whole entry, looked up): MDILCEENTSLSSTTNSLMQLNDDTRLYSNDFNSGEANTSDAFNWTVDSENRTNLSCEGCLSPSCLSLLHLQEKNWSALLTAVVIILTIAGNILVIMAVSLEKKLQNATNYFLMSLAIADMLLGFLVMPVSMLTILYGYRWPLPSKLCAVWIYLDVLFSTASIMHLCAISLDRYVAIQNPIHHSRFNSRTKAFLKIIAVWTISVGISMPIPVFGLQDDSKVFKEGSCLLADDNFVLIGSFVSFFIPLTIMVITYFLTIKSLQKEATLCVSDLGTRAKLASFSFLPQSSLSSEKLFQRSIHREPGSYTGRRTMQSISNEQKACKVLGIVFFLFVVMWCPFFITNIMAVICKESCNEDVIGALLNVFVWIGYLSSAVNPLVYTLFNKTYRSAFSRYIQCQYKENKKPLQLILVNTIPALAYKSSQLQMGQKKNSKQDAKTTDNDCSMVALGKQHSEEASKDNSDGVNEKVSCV
# Method in brief: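 CHO cells stably expressing human HTR2A were plated for 18 h at 37 C, then loaded with calcium dye for 1 h. Compounds were preincubated 5 min at room temperature before DOI (4 nM solution) was added. Kinetic fluorescence was read for 3 min.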
# [12] = molecular target: Muscarinic acetylcholine receptor M1 (Homo sapiens) (UniProt P11229); assay: Cholinergic receptor muscarinic 1 (CHRM1) small molecule antagonists, cell-based qHTS assay (AID 1963588); further: nearly all actives have a fitted effect of over 40% in size
# Chain of Muscarinic acetylcholine receptor M1 (Homo sapiens) (P11229 whole entry, looked up): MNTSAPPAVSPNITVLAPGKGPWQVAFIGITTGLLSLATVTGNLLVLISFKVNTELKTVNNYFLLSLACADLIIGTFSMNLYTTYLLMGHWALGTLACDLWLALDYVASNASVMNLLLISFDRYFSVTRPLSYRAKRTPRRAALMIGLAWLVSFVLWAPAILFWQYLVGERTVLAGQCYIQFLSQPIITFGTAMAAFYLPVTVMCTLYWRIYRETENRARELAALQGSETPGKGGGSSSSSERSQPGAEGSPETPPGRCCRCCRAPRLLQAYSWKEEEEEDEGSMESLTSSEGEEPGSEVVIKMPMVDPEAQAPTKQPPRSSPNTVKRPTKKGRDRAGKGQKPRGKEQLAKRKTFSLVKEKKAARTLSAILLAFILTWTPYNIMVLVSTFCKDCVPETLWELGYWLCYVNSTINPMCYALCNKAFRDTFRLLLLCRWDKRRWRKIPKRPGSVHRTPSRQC
# Method in brief: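 Compounds were tested at 15 concentrations in three independent runs. Dye-loaded CHRM1-CHO cells were exposed 5 min at room temperature before stimulation by acetylcholine added at 50nM. Intracellular calcium was read kinetically on FDSS for 3 min.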
# [13] = molecular target: Muscarinic acetylcholine receptor M1 (Homo sapiens) (UniProt P11229); assay: Cholinergic receptor muscarinic 1 (CHRM1) small molecule agonists, cell-based qHTS assay (AID 1963589); further: nearly all actives have a fitted effect of over 35% in size
# Method in brief: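 Fluorescent calcium dye reports M1 activation in stably transfected CHO cells. Compounds, 15 concentrations, added after 1 h dye loading at 37 C; kinetic reading at 1 sec intervals.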
# [14] = cAMP Responsive Elements (CRE) small molecule agonists, cell-based qHTS assay (AID 1963590)
# Method in brief: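 Compound exposure lasted 3 h at 37 C/5% CO2 in CRE-bla HEK 293T cells grown in assay medium with 10% dialyzed FBS and 25 mM HEPES. Reporter signal came from LiveBLAzer B/G FRET substrate, 2 h, room temperature.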
# [15] = cAMP Responsive Elements (CRE) small molecule antagonists, cell-based qHTS assay (AID 1963591; active means well fitted inhibition curve with a large enough effect in the signal ratio in the repeat runs, not every such curve was filed as active; the % refers to the signal ratio)
# Method in brief: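 Stimulation used NKH477 at a final 0.25 uM for 3 h in compound-treated CRE-bla HEK293T cells, seeded 18 h beforehand. Reporter activity was measured with LiveBLAzer B/G FRET substrate after 2 h at room temperature.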
# [16] = molecular target: Beta-2 adrenergic receptor (Homo sapiens) (UniProt P07550); assay: Adrenergic beta2 receptor (ADRB2) small molecule antagonists, cell-based qHTS assay (AID 1963592); further: series mostly up to about 92 µM; nearly all actives have a fitted effect of over 50% in size
# Chain of Beta-2 adrenergic receptor (Homo sapiens) (P07550 whole entry, looked up): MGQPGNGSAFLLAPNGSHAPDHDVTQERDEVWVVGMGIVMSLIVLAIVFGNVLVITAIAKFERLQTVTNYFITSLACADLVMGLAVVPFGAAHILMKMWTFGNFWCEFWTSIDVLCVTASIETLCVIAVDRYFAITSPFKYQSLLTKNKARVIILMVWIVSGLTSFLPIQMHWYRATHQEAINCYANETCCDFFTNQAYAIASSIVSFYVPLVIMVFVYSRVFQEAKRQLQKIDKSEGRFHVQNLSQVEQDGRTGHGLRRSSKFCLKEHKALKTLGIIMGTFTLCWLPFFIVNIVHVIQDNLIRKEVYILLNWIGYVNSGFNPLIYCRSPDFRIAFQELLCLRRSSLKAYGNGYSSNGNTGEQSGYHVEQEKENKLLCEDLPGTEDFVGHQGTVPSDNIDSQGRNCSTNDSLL
# Method in brief: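 Assay format: CHO-ADRB2 cells, 18-20hr seeding at 37C/5% CO2, then compound plus 1nM isoproterenol agonist mix for 0.5hr RT. Homogeneous time-resolved fluorescence cAMP detection after 1hr, expressed as 665/615 nm ratio.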
# [17] = molecular target: Beta-2 adrenergic receptor (Homo sapiens) (UniProt P07550); assay: Adrenergic beta2 receptor (ADRB2) small molecule agonists, cell-based qHTS assay (AID 1963593);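 further: CHO cells stably overexpressing human ADRB2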
# Method in brief: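 CHO cells stably over-expressing ADRB2 were plated overnight at 37C, then dosed with compounds plus a stimulation mix containing 100uM IBMX and 25uM Ro-20-1724 for 0.5hr at room temperature. cAMP was measured by HTRF competition, 1hr.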
# [18] = molecular target: D(2) dopamine receptor (Homo sapiens) (UniProt P14416); assay: Dopamine D2 receptor (DRD2) small molecule agonists, cell-based qHTS assay (AID 1963594); further: nearly all actives have a fitted effect of over 35% in size
# Chain of D(2) dopamine receptor (Homo sapiens) (P14416 whole entry, looked up): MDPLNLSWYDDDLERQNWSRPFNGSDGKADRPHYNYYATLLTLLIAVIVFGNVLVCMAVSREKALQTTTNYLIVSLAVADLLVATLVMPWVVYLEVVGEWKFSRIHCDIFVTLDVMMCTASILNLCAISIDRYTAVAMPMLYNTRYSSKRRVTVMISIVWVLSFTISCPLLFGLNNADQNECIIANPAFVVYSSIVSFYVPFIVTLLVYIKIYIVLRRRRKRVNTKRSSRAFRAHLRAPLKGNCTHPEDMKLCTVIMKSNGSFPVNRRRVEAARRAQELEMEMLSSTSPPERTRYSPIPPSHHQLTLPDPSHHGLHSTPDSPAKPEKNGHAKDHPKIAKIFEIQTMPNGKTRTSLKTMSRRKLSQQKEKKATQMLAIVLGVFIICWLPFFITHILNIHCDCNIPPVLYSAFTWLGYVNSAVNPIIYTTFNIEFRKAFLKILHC
# Method in brief: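 HEK293 cells stably expressing DRD2 were cultured 24 h at 37 C, then given Ro20-1724 (0.1 mM final) and compounds for 10 min at room temperature. NKH477 (200nM) was then added for 30 min. cAMP was read by HTRF.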
# [19] = molecular target: D(2) dopamine receptor (Homo sapiens) (UniProt P14416); assay: Dopamine D2 receptor (DRD2) small molecule antagonists, cell-based qHTS assay (AID 1963595; active means well fitted inhibition curve with a large enough effect in the signal ratio in the repeat runs, with a control signal flat; the % refers to the signal ratio)
# Method in brief: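 HEK293 cells stably expressing DRD2, preincubated with 0.1 mM Ro20-1724 and compounds 10 min, were stimulated with 200 nM NKH477 plus 12 nM quinpirole for 30 min at room temperature; cAMP measured by HTRF (665/620 nm).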
# [20] = molecular target: 5-hydroxytryptamine receptor 2A (Homo sapiens) (UniProt P28223); assay: 5-hydroxytryptamine receptor 2A (HTR2A) small molecule agonists, cell-based qHTS assay (AID 1963587); further: nearly all actives have a fitted effect of over 30% in size
# Method in brief: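 HTR2A-CHO cells, plated 18 h at 37 C/5% CO2, dye-loaded 1 h at 37 C; compounds in DMSO added by pin tool (agonist mode). Intracellular calcium flux read as kinetic fluorescence on FDSS over 2 min at 1 s intervals.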
Compound,Potency [1],Potency [2],Potency [3],Potency [4],Potency [5],Potency [6],Potency [7],Potency [8],Potency [9],Potency [10],Potency [11],Potency [12],Potency [13],Potency [14],Potency [15],Potency [16],Potency [17],Potency [18],Potency [19],Potency [20]
CC(C#N)(CCC(=O)O)N=NC(C)(C#N)CCC(=O)O (stereo not given),inactive,inactive,inactive,inactive,inactive,inactive,inactive,inactive,inactive,inactive,inactive,inactive,inactive,inactive,inactive,inactive,inactive,inactive,inactive,
CCOC(=O)CN1CCCC1=O,inactive,inactive,inactive,inactive,inactive,inactive,inactive,inactive,inactive,inactive,,inactive,inactive,inactive,inactive,inactive,inactive,inactive,,inactive
Cc1ccc(N=Nc2c(O)ccc3ccccc23)c(C)c1,inactive,2660 nM (active),inactive,inactive,inactive,inactive,inactive,inactive,inactive,inactive,inactive,inactive,inactive,inactive,inactive,inactive,inactive,inactive,inactive,
CC(C)CCO,inactive,inactive,inactive,inactive,inactive,inactive,inactive,inactive,inactive,inactive,,inactive,inactive,inactive,inactive,inactive,inactive,inactive,inactive,inactive
